# From PubChem BioAssay
# “And” between values parts separate entries of the source, which are not always exact repeats. Equal values may be shown once. The source made the active and inactive calls.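 How the source made its calls, unless noted: active means z-score of at least 1.8 in each of two replicates, scored against plate mean and spread of sample wells; inactive means the rest.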
# What was measured:
# [1] = liver-stage malaria parasite growth inhibition, primary screen, cell-based, HepG2, luciferase luminescence, HepG2 viability (AID 624349; in the data active means parasite load remaining mostly below about 12%, no sharp cut-off; inactive means mostly above about 10%;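 further: 100% = mean of DMSO negative control wells on the same plate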); conditions: P. berghei liver stage in HepG2, luciferase luminescence, concentration not given here; parasite load remaining: stronger effect = lower value; viability: measured here: HepG2 viability without parasites
# [2] = stimulators of nuclear beta-catenin in C2C12, primary screen, imaging, WNT3A-conditioned medium, mouse C2C12, NPC library (AID 1117326; in the data active means nuclear beta-catenin stimulation mostly above about 4.2%, no sharp cut-off; inactive means mostly below about 10%); conditions: stronger effect = higher value
# [3] = stimulators of insulin release from INS-1E, primary screen, cell-based, 5 mM glucose, NPC library (AID 1117329;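 active means compound raises insulin release from rat beta cells at 5 mM glucose, no numeric limit stated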); conditions: rat INS-1E insulin secretion, at 10 µM, stronger effect = higher value
# [4] = growth inhibition of GSK3B-pretreated HCT116 cells – cell-based, CellTiter-Glo, 0.2 to 20 µM (AID 1117336;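 active means compounds lowering colon cancer cell viability after pretreatment blocking the GSK3B kinase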); conditions: HCT116 viability after GSK3B inhibitor, at 20 µM, stronger effect = higher value
# [5] = inhibition of endothelial tube formation, primary screen, imaging, VEGF stimulated, CD31 staining, tube area, NPC library (AID 1117340;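 active means compound that reduces growth-factor-driven endothelial tube area in a mixed cell culture, no cutoff stated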); conditions: VEGF-stimulated ADSC/ECFC co-culture, at 10 µM, stronger effect = higher value
# [6] = glucagon-like peptide 1 release enhancers, primary assay, NCI-H716 cell line, NPC library (AID 1117341;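 active means compound raises GLP1 secretion from the human gut endocrine cells, with no numeric limit stated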); conditions: NCI-H716 cells, at 10 µM, stronger effect = higher value
# [7] = HCT116 colon cancer cell growth inhibition, primary screen, CellTiter-Glo luminescence, NPC library (AID 1117342;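 active means compounds that lower survival of HCT116 colon cancer cells in the luminescence readout, no numeric limit stated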); conditions: at 20 µM (top of the series)
# [8] = CellTiter-Glo luminescent readout of SW480 viability loss, NPC library primary (AID 1117343;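 active means compounds that lower viability of the colon cancer cells in the luminescence readout, with no numeric limit stated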); conditions: CellTiter-Glo luminescence; at 20 µM (top of the series)
# [9] = decreased DLD-1 cellular survival, CellTiter-Glo luminescent readout, NPC compound collection, primary HTS (AID 1117346;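 active means compounds that lower survival of DLD-1 colon cancer cells in the luminescence readout, no cutoff given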); conditions: DLD-1 viability, CellTiter-Glo luminescence; at 20 µM (top of the series)
# [10] = sensitizers of A549 cells to miR-34 induction, primary screen, imaging, A549 dox-inducible miR-34, nuclei and caspase counts (AID 1347080;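 active means compounds whose cell count with miR-34 switched on is under 0.7 times the count with it off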); conditions: A549 miR-34 inducible, Hoechst nuclei count, 48 h
# [11] = viability rescue of complex I mutant cybrids, primary screen, cell-based, galactose medium, ATP luminescence (AID 1645843); conditions: complex I mutant cybrid cells, 72 h, stronger effect = higher value;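 further: positive z means more ATP and so rescue of galactose-driven cybrid death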
# [12] = survival rescue of mitochondrial mutant cells in low glucose, primary screen, MELAS cybrids, Rieske KO mouse fibroblasts, CellTiter-Glo (AID 1508586;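 active means mean z-score across replicates of 1.96 or higher in either the MELAS or the Rieske mutant cell line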;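 further: z relative to plate mean and SD of compound and empty wells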)
# [13] = differential killing of epithelial or mesenchymal cells, primary screen, imaging, PC-3E GFP, TEM4-18 mCherry, co-culture (AID 1345086;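 active means compounds killing one labelled cell type while sparing the other, by normalised counts and ratio limits, not self-fluorescent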;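 on all read-outs here: cells exposed to compound for 72 h before imaging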;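 on red/green cell ratio (normalised): normalised mesenchymal count divided by normalised epithelial count so high means epithelial killing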); conditions: imaging cell counts, at 1 µM; for red/green cell ratio (normalised): actives lie on both sides
# [14] = tested on: Aerobactin synthetase IucA (Klebsiella pneumoniae hvKP1); experiment: Biochemical IucA enzyme inhibition primary screen of the Spectrum library (AID 1346200; call rule not given here;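 further: 100% = wells without compound and 0% = wells lacking enzyme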); conditions: malachite green pyrophosphate, A620, at 8 µM, stronger effect = lower value
# [15] = target: NAD(+) hydrolase SARM1 (Homo sapiens) (UniProt Q6SZW1); experiment: SARM1 TIR NADase inhibitors, cell lysate, NAD-Glo luminescence (AID 1508614;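 active means compound whose remaining NAD level is above about 45 nM, limit read from the data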); conditions: SAM-TIR HEK293T lysate NADase, at 1 µM, stronger effect = higher value
# NAD(+) hydrolase SARM1 (Homo sapiens), sequence (Q6SZW1 whole entry, looked up, the tested form may be a part): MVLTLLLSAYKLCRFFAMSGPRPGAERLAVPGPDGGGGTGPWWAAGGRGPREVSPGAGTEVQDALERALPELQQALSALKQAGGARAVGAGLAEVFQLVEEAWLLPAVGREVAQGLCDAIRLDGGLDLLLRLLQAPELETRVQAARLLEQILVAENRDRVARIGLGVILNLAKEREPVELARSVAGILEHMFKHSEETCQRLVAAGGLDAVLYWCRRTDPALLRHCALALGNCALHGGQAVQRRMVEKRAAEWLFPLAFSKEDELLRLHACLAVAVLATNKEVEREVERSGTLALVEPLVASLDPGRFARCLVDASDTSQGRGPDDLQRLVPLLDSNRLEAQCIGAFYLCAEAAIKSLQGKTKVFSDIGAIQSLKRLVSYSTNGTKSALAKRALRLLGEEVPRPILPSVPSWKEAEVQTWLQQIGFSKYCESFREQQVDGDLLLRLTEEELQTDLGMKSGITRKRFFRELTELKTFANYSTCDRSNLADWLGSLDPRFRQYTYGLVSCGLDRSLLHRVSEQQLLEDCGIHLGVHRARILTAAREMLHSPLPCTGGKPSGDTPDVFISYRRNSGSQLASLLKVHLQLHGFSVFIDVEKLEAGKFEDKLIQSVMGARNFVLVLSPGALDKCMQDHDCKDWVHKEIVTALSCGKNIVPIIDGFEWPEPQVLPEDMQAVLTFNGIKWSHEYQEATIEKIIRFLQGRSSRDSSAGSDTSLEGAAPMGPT
# [16] = target: Mitogen-activated protein kinase 7 (Homo sapiens) (UniProt Q13164); experiment: ERK5 transactivation activators in reporter cells, primary screen, cell-based, HTS (AID 1508626;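 active means luciferase signal above three times the same-plate solvent-only control wells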;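 further: luciferase driven by Gal4-ERK5 fusion binding five Gal4 sites before minimal TATA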); conditions: HeLa Gal4-ERK5 transactivation, 18 h, at 5 µM, stronger effect = higher value
# Mitogen-activated protein kinase 7 (Homo sapiens), sequence (Q13164 whole entry, looked up, the tested form may be a part): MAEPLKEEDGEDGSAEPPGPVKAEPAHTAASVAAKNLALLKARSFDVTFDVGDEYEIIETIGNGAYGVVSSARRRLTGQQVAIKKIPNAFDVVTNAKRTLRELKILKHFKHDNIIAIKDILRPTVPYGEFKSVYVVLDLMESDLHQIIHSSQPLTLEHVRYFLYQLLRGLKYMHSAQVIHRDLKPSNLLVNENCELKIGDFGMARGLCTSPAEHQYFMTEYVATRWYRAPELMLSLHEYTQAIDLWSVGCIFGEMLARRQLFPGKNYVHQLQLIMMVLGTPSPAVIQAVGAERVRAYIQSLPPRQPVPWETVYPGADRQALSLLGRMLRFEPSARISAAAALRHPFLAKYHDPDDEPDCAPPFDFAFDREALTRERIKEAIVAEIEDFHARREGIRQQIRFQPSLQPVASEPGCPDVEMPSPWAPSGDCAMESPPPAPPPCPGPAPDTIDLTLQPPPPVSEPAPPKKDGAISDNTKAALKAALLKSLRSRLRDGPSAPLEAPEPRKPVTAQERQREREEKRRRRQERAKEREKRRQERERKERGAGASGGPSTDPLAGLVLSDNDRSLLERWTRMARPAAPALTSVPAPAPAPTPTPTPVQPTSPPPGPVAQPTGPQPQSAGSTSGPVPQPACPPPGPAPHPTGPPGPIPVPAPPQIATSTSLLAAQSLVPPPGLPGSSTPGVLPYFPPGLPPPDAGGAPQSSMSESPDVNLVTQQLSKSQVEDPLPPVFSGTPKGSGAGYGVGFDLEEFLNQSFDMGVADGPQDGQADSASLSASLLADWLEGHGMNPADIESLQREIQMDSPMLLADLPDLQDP
# [17] = suppressors of polyQ aggregation in yeast, 75Q-TubU reporter (AID 1593); conditions: Yeast 75Q polyglutamine aggregation reporter
# [18] = inhibitors of mitochondrial cytochrome c release, biochemical, purified mitochondria (AID 1603); conditions: stronger effect = lower value;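 further: mouse liver mitochondria challenged with calcium chloride; signal normalized to the plate average as 100%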
# [19] = inhibitors of polyQ protein aggregation (AID 1604); conditions: polyglutamine-induced protein aggregation inhibition assay; stronger effect = higher value; tested at 2.5 µM
# [20] = stronger effect = lower value, cell number ratio, induced over uninduced
# [21] = measured here: relative caspase fold change +Dox/-Dox
# [22] = measured here: total cells with miR-34 induction, stronger effect = lower value
# [23] = measured here: total cells without miR-34 induction
# [24] = MELAS cybrid survival, CellTiter-Glo 48 h, stronger effect = higher value
# [25] = Rieske KO mouse fibroblast survival, CellTiter-Glo 72 h
# [26] = measured here: epithelial PC-3E GFP cell survival
# [27] = measured here: mesenchymal TEM4-18 mCherry cell survival
structure (smiles),measurement,setting,value
O=C(O)C(Cl)Cl,parasite load remaining,[1],106% (inactive)
same,viability,[1],113%
same,nuclear beta-catenin stimulation,[2]; at 10 µM,1.9% (inactive)
same,nuclear beta-catenin stimulation,"[2]; stimulation, at 2 µM",0%
same,insulin secretion stimulation,[3],-1.6% (inactive)
same,viability decrease,[4],-4.8% (inactive)
same,tube area decrease,[5],-7.2% (inactive)
same,GLP1 secretion stimulation,[6],-2% (inactive)
same,inhibition of viability,[7],-9.3% (inactive)
same,viability decrease (inhibition),[8],38.4% (inactive)
same,viability decrease (inhibition),[9],8.5% (inactive)
same,fold change,[10]; stronger effect = lower value,1.04 (inactive)
same,fold change,[10]; [20],0.958 (inactive)
same,fold change,[10]; [21],1.82 and 1.65
same,cell count,[10]; [22],10400 and 8960
same,cell count,[10]; [23],10100 and 9360
same,z-score,[11],0.605 (inactive) and 0.045 (inactive)
CCN(CC)CCOC(=O)C(O)(c1ccccc1)c1ccccc1,parasite load remaining,[1],103% (inactive)
same,viability,[1],95.8%
same,nuclear beta-catenin stimulation,[2]; at 10 µM,-0.3% (inactive)
same,nuclear beta-catenin stimulation,"[2]; stimulation, at 2 µM",-1.2%
same,insulin secretion stimulation,[3],4% (inactive)
same,viability decrease,[4],-5.8% (inactive)
same,tube area decrease,[5],-5.7% (inactive)
same,GLP1 secretion stimulation,[6],1% (inactive)
same,inhibition of viability,[7],1.8% (inactive)
same,viability decrease (inhibition),[8],-15.1% (inactive)
same,viability decrease (inhibition),[9],2.6% (inactive)
same,fold change,[10]; stronger effect = lower value,1.01 (inactive)
same,fold change,[10]; [21],1.6
same,cell count,[10]; [22],10200
same,cell count,[10]; [23],10100
same,z-score,[11],0.79 (inactive)
CCOC(=O)c1cncn1C(C)c1ccccc1 (configuration not stated),parasite load remaining,[1],51% (inactive) and 69.2% (inactive)
same,viability,[1],95.5% and 111%
same,nuclear beta-catenin stimulation,[2]; at 10 µM,1.8% (inactive)
same,nuclear beta-catenin stimulation,"[2]; stimulation, at 2 µM",3.6%
same,insulin secretion stimulation,[3],-0.5% (inactive)
same,viability decrease,[4],-7.2% (inactive)
same,tube area decrease,[5],11% (inactive)
same,GLP1 secretion stimulation,[6],-1.9% (inactive)
same,inhibition of viability,[7],-15.8% (inactive)
same,viability decrease (inhibition),[8],22.4% (inactive)
same,viability decrease (inhibition),[9],-22.4% (inactive)
same,z-score,[12]; [24],-0.441 (inactive)
same,z-score,[12]; [25],0.585
same,z-score,[11],0.035 (inactive) and 0.295 (inactive)
COc1cc(N)c(Cl)cc1C(=O)NC1CN2CCC1CC2 (configuration not stated),parasite load remaining,[1],103% (inactive)
same,viability,[1],107%
same,nuclear beta-catenin stimulation,[2]; at 10 µM,-1.2% (inactive)
same,nuclear beta-catenin stimulation,"[2]; stimulation, at 2 µM",0%
same,insulin secretion stimulation,[3],3% (inactive)
same,viability decrease,[4],0.8% (inactive)
same,tube area decrease,[5],-1.2% (inactive)
same,GLP1 secretion stimulation,[6],6.7% (inactive)
same,inhibition of viability,[7],15.8% (inactive)
same,viability decrease (inhibition),[8],-5.8% (inactive)
same,viability decrease (inhibition),[9],1.7% (inactive)
same,fold change,[10]; stronger effect = lower value,0.946 (inactive)
same,fold change,[10]; [20],0.971 (inactive)
same,fold change,[10]; [21],1.7 and 0.526
same,cell count,[10]; [22],9370 and 10300
same,cell count,[10]; [23],9910 and 10600
same,z-score,[11],0.86 (inactive) and -0.355 (inactive)
Nc1ccc([As](=O)(O)O)cc1,parasite load remaining,[1],57.3% (inactive)
same,viability,[1],124%
same,nuclear beta-catenin stimulation,[2]; at 10 µM,1.1% (inactive)
same,nuclear beta-catenin stimulation,"[2]; stimulation, at 2 µM",0.8%
same,insulin secretion stimulation,[3],-1.7% (inactive)
same,viability decrease,[4],-4.2% (inactive)
same,tube area decrease,[5],-12.5% (inactive)
same,GLP1 secretion stimulation,[6],0.9% (inactive)
same,inhibition of viability,[7],26% (inactive)
same,viability decrease (inhibition),[8],2.1% (inactive)
same,viability decrease (inhibition),[9],-7.6% (inactive)
same,red/green cell ratio (normalised),[13],0.96 (inactive)
same,normalised cell number,[13]; [26],1.12
same,normalised cell number,[13]; [27],1.07
same,activity remaining,[14],117% (inactive)
same,fold change,[10]; stronger effect = lower value,0.904 (inactive)
same,fold change,[10]; [21],4.85
same,cell count,[10]; [22],12200
same,cell count,[10]; [23],13500
same,remaining NAD,[15],10 nM (inactive)
same,luciferase signal,[16],48 AU (inactive)
c1ccc2c(c1)Nc1ccccc1S2,parasite load remaining,[1],39.8% (inactive)
same,viability,[1],65.3%
same,nuclear beta-catenin stimulation,[2]; at 10 µM,-1.5% (inactive)
same,nuclear beta-catenin stimulation,"[2]; stimulation, at 2 µM",-0.5%
same,insulin secretion stimulation,[3],1% (inactive)
same,viability decrease,[4],77.7% (active)
same,tube area decrease,[5],-18.6% (inactive)
same,GLP1 secretion stimulation,[6],-2.4% (inactive)
same,inhibition of viability,[7],48.1% (inactive)
same,viability decrease (inhibition),[8],60% (active)
same,viability decrease (inhibition),[9],38% (active)
same,red/green cell ratio (normalised),[13],0.84 (inactive)
same,normalised cell number,[13]; [26],0.93
same,normalised cell number,[13]; [27],0.78
same,fold change,[10]; stronger effect = lower value,0.885 (inactive) and 0.762 (inactive)
same,fold change,[10]; [21],1.16 and 2.24
same,cell count,[10]; [22],8220 and 7990
same,cell count,[10]; [23],9300 and 10500
same,z-score,[12]; [24],-0.376 (inactive) and 0.48 (inactive)
same,z-score,[12]; [25],-0.33 and 0.378
same,remaining NAD,[15],10 nM (inactive)
same,z-score,[11],-0.355 (inactive)
Nc1nc(N)nc(NC2CC2)n1,nuclear beta-catenin stimulation,[2]; at 10 µM,0.9% (inactive)
same,nuclear beta-catenin stimulation,"[2]; stimulation, at 2 µM",2.8%
same,insulin secretion stimulation,[3],-1.3% (inactive)
same,viability decrease,[4],-16.8% (inactive)
same,tube area decrease,[5],5.4% (inactive)
same,GLP1 secretion stimulation,[6],2.4% (inactive)
same,inhibition of viability,[7],2.07% (inactive)
same,viability decrease (inhibition),[8],-5.7% (inactive)
same,viability decrease (inhibition),[9],-8.2% (inactive)
same,red/green cell ratio (normalised),[13],0.97 (inactive)
same,normalised cell number,[13]; [26],1
same,normalised cell number,[13]; [27],0.96
same,fold change,[10]; stronger effect = lower value,0.94 (inactive) and 0.918 (inactive)
same,fold change,[10]; [21],0.828 and 0.774
same,cell count,[10]; [22],8490 and 8320
same,cell count,[10]; [23],9030 and 9070
same,z-score,[12]; [24],-0.201 (inactive)
same,z-score,[12]; [25],-0.194
same,remaining NAD,[15],10 nM (inactive)
COc1ccc(C(=O)N2CCCC2=O)cc1,score,[17],0.89
same,cytochrome c release ratio,[18],0.98
same,inhibition of aggregation,[19],60.5%
same,parasite load remaining,[1],27.9% (inactive) and 46.2% (inactive)
same,viability,[1],90.5% and 108%
same,nuclear beta-catenin stimulation,[2]; at 10 µM,0.6% (inactive)
same,nuclear beta-catenin stimulation,"[2]; stimulation, at 2 µM",1.5%
same,insulin secretion stimulation,[3],-0.2% (inactive)
same,viability decrease,[4],-7.2% (inactive)
same,tube area decrease,[5],-6.9% (inactive)
same,GLP1 secretion stimulation,[6],-1% (inactive)
same,inhibition of viability,[7],-1% (inactive)
same,viability decrease (inhibition),[8],8.2% (inactive)
same,viability decrease (inhibition),[9],2.2% (inactive)
same,red/green cell ratio (normalised),[13],1.03 (inactive)
same,normalised cell number,[13]; [26],1.3
same,normalised cell number,[13]; [27],1.35
same,activity remaining,[14],112% (inactive)
same,z-score,[12]; [24],0.14 (inactive) and 0.301 (inactive) and -1.05 (inactive)
same,z-score,[12]; [25],1 and 0.247 and -0.762
same,remaining NAD,[15],10 nM (inactive)
same,luciferase signal,[16],60 AU (inactive)
same,z-score,[11],0.545 (inactive) and 0.9 (inactive) and 0.65 (inactive)
COc1cccc([C@@]2(O)CCCC[C@@H]2CN(C)C)c1,nuclear beta-catenin stimulation,[2]; at 10 µM,4.3% (inactive)
same,nuclear beta-catenin stimulation,"[2]; stimulation, at 2 µM",1.4%
same,insulin secretion stimulation,[3],9.4% (inactive)
same,viability decrease,[4],34.1% (inactive)
same,tube area decrease,[5],-7.2% (inactive)
same,GLP1 secretion stimulation,[6],4.9% (inactive)
same,inhibition of viability,[7],30.7% (inactive)
same,viability decrease (inhibition),[8],75.1% (active)
same,viability decrease (inhibition),[9],20.8% (inactive)
same,fold change,[10]; stronger effect = lower value,0.937 (inactive)
same,fold change,[10]; [21],0.969
same,cell count,[10]; [22],10100
same,cell count,[10]; [23],10700
same,z-score,[12]; [24],0.879 (inactive) and 0.255 (inactive)
same,z-score,[12]; [25],0.166 and -0.539
same,remaining NAD,[15],10 nM (inactive)
same,luciferase signal,[16],40 AU (inactive)
same,z-score,[11],0.845 (inactive)
